The panel holds about 79,000 compounds, 15% with a hit somewhere; the sample as a whole holds those more often. A number with no mark means an inactive call. Calls of active or inactive are those of the source. Cut-off read from the data, not from the text of the source: active = growth inhibition above about 70%; inactive = the rest.
Experiments:
[1] = NCI Yeast Anticancer Drug Screen. Data for the rad50 strain (AID 155);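 note: 0% = growth of vehicle-only cultures of the same strain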; settings: S. cerevisiae rad50 strain growth inhibition; at 50.0 µM; hits give high values
Method in brief: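 Genetically altered yeast (DNA repair pathway); compound treatment; growth inhibition vs vehicle ctrl.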

[2] = NCI Yeast Anticancer Drug Screen. Data for the mec2-1 strain (AID 157); settings: S. cerevisiae mec2-1 strain, at 50.0 µM, hits give high values
Method in brief: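 Mutant yeast (mec2-1) grown with compound; growth inhibition relative to vehicle control reported.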

[3] = NCI Yeast Anticancer Drug Screen. Data for the sgs1 mgt1 strain (AID 161);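 note: 0% = growth of cultures given vehicle only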; settings: S. cerevisiae sgs1 mgt1 strain, at 50.0 µM, hits give high values
Method in brief: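 Percent growth inhibition was derived by comparing compound-exposed mutant yeast with vehicle-exposed cultures. The strain carries alterations in DNA damage repair.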

[4] = NCI Yeast Anticancer Drug Screen. Data for the cln2 rad14 strain (AID 165);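 note: 0% = growth equal to vehicle treated cultures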; settings: S. cerevisiae cln2 rad14 strain, at 50.0 µM, hits give high values
Method in brief: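 Readout is yeast growth inhibition versus vehicle-treated controls, using a strain with cln2 and rad14 alterations exposed to compound.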

[5] = NCI Yeast Anticancer Drug Screen. Data for the bub3 strain (AID 167); settings: S. cerevisiae bub3 mutant strain, at 50.0 µM, hits give high values
Method in brief: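 Yeast carrying a defined mutation is treated with each compound, and growth is compared with that of vehicle-exposed cells to give inhibition.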

[6] = NCI Yeast Anticancer Drug Screen. Data for the mlh1 rad18 strain (AID 175); settings: S. cerevisiae mlh1 rad18 strain growth inhibition; at 50.0 µM; hits give high values
Method in brief: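 Genetically defined yeast (DNA repair-deficient) exposed to compounds; growth inhibition determined relative to vehicle.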

Structure (SMILES)	growth inhibition [1]	growth inhibition [2]	growth inhibition [3] [%]	growth inhibition [4]	growth inhibition [5]	growth inhibition [6]
CC12C(=O)OC(=O)C1C1C=CC2C1 (stereo unspecified)	20.2%	6.15%	-18.2	-64.5%	-0.35%	5.05%
N#Cc1c2ccccc2cc2c1ccc1ccccc12	6.95%	17.1%	15.8	-4.45%	11.9%	17.1%
CC(O)c1ccc(C(O)/C(=N\NC(=O)c2ccncc2)c2nc3ccc([N+](=O)[O-])cc3[nH]c2=O)cc1 (stereo unspecified)	-5.95%	-10.2%	15.2	-60.7%	-5.1%	-2.25%
O=c1nc(-c2ccco2)sc(=O)[nH]1	-0.05%	-5.6%	-8.35	13.2%	-5.85%	-3.4%
O=C(Nc1cccc([N+](=O)[O-])c1)C(=O)C(C(=O)c1ccccc1-c1ccccc1)C1OC(=O)c2ccccc21 (stereo unspecified)	27.9%	3.45%	17.9	-45%	-6.85%	10.1%
O=C(O)c1ccc(N=C=S)cc1O	-1.95%	-8.75%	-2.1	-12.8%	3.8%	-1.8%
Cc1nc(NCCNCCO)nc2c1C(=O)Nc1ccccc1N2	-43.9%	-50.8%	-7.65	-5.3%	-3.9%	-38.8%
COC(=O)c1cc(-c2ccccc2Cl)n2c(N)nnc2n1	21.6%	-3.1%	32.6	-6.2%	-20.3%	7.1%
CNCc1cccs1	-26.8%	-9.7%	-27.8	-40.3%	-17.6%	-10.4%
COc1ccc(S(=O)(=O)N(CC(=O)O)c2ccccc2)cc1	-19.3%	-6%	-4.35	-6.15%	-7.75%	-0.7%
Cn1c2ccccc2c2ccc3c(c21)C(=O)C(c1ccccc1)=CC3=O	19.7%	-21.2%	-10.3	17.6%	-28.3%	-5.85%
CCCCCC/C=C/CCCCCCCc1cccc(OC)c1 (tested in a mixture with another compound)	3.85%	-5.9%	3.6	-14.7%	1.25%	12.1%
O=CC1OC(c2ccccc2)OC1C1OC(c2ccccc2)OC1C=O (stereo unspecified)	19.4%	13.7%	19.2	-22.6%	17.9%	22.8%
CC(O)C(=O)N1CCOCC1 (stereo unspecified)	3.5%	-3.65%	-0.7	-24.9%	4.25%	-23.3%
CC(CO)CCC(O)C(C)(O)C1CCC2(O)C3=CC(=O)C4CC(O)C(O)CC4(C)C3CCC12C (stereo unspecified)	4.05%	-23.5%	10.2	7.75%	17.8%	-68.2%
Fc1ccc(-c2ncc(-c3ccccc3)o2)cc1	0.95%	-22.9%	5.45	0.05%	-14.8%	-12.9%
COc1cc(C(C)c2cc3c(cc2O)OCO3)cc(OC)c1OC (stereo unspecified)	-31.2%	-26.1%	-15.6	8.5%	26.8%	-16.4%
O=Cc1cc2c(cc1-c1c(C=O)ccc3c1OCO3)OCO2	58.2%	27.2%	46.9	18.6%	30.9%	26.6%
CN(CCO)CCN1c2ccccc2Sc2ccccc21	-12.7%	-26.3%	-10.2	-13.9%	-5.8%	-0.65%
O=C(NC1CCCCC1)c1cccnc1	-11.4%	-2.2%	-17.1	-10.9%	-14.5%	-13.5%
C/C(=C/c1ccccc1)C(=O)O	-3.8%	-18.8%	-22	-20.1%	-20.8%	-2.45%

Structure (SMILES)	growth inhibition [1]	growth inhibition [2]	growth inhibition [3] [%]	growth inhibition [4]	growth inhibition [5]	growth inhibition [6]
COc1cc(/C=N\NS(=O)(=O)c2ccc(N)cc2)ccc1O	10.1%	-18.3%	5.05	9.55%	-24.8%	17.1%
CSc1nc2nc(C)c(C)nc2c(=O)[nH]1	-21.9%	-19.4%	-43.5	3.9%	-0.75%	-32%
CN1C(=O)CCC1(O)C1C=CC=CC1 (stereo unspecified)	16.8%	7.55%	1.75	16.9%	-4.9%	-2.85%
O=C(O)COc1ccc(C(=O)O)cc1	5.6%	-19.9%	3.7	-53.7%	-23.4%	-6.15%
CCCCC(CC)COC(=O)COc1ccc(C(C)c2ccc(OCC(=O)OCC(CC)CCCC)cc2)cc1 (stereo unspecified)	-6.6%	10.5%	7.9	-3.55%	3.2%	-38.2%
CCS(=O)O	-21.2%	15.9%	1.3	-4.25%	-6.8%	-8.9%
O=S(=O)(CS(=O)(=O)c1ccccc1Br)c1ccccc1Br	-7.65%	30.3%	-16	13%	1.95%	6.95%
CCCCNc1cccc2ccccc12	50.2%	23.1%	-10.2	-43.5%	2.55%	27.6%
CCCC(O)C(C)[N+](=O)[O-] (stereo unspecified)	7.25%	4.5%	-0.65	4.75%	4.2%	0.6%
N#CCC(=O)Nc1ccccc1	37%	15.7%	5.8	-11.8%	6.25%	26.2%
[N-]=[N+]=NC1CC(n2cc(Cc3ccccc3)c(N)nc2=O)OC1CO (stereo unspecified)	-0.1%	-10.6%	11.4	2.95%	2.9%	-7.05%
COC(=O)c1ccc(C(=O)c2ccc(OC)cc2OC)cc1	-0.1%	-4.05%	-0.85	-58.8%	4.15%	-17.4%
C/C1=C/C(C)CC(C)OC(=O)C(C)NC(=O)C(Cc2ccc(O)c(I)c2)N(C)C(=O)C(C)NC(=O)C(C)C1 (stereo unspecified)	92.8% (active)	93.7% (active)	52.4	90.7% (active)	92.8% (active)	91.2% (active)
COC(=O)[C@@H]1[C@H](OC(C)=O)CCC2[C@@]3(C[C@@H](c4ccoc4)O[C@@H]3OC)[C@H](C)CC[C@]21C(=O)OC (stereo partly specified)	-12.4%	-5.1%	-39	-8.7%	-36.9%	-37.5%
O=C1CCCCCCN1	8.9%	-33.4%	1.5	16.6%	-17.2%	12.6%
CC(SC(C)C(=O)N/N=C/C=C\c1ccccc1)C(=O)N/N=C\C=C\c1ccccc1 (stereo unspecified)	15.1%	5%	1.05	7.8%	4.05%	33.7%
CN(C)c1ncnc2nc[nH]c12	-14.6%	0.7%	-6.1	-14.4%	-2.6%	16.3%
NC1CC(=O)c2c(Cl)sc(Cl)c21 (stereo unspecified)	51.4%	35.7%	60.5	41.6%	27.6%	1.15%
O=C1CSCN1N1CSCC1=O	-5.85%	3.1%	7.85	-4.35%	8.95%	18.8%
CC(=O)C(CCC(=O)O)(CCC(=O)O)c1ccccc1	2%	21.6%	5.3	-49.4%	13.7%	20.2%

Reference: PubChem BioAssay (NCI)
